Screening results (PubChem)
Cruzain noTriton: inhibitors of Trypanosoma cruzi cruzain without detergent; hit rate 2.3% among 200,000; P25779; purified cruzain, Z-FR-AMC fluorescence, no detergent; AID 1476; Potency, µM, for inactives: max response, negative = inhibition, most hits filed as inhibitors;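 note: plate controls were enzyme without inhibitor for no effect and buffer without enzyme for full effect; nearly all actives have a fitted effect of over 40% in size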
Target sequence (P25779 123-467 limits assumed): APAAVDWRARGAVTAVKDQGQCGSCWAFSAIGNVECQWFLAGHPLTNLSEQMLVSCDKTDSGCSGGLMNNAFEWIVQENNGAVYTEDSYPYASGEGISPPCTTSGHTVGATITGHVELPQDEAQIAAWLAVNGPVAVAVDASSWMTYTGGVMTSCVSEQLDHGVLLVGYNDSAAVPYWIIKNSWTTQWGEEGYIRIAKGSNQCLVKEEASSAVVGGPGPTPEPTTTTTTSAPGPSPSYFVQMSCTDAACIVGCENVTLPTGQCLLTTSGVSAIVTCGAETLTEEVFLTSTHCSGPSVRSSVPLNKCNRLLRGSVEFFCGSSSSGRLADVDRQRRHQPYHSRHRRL
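Purified cruzain at 1.5 nM, pre-incubated 15 min with compound at room temperature in 100 mM sodium acetate pH 5.5, 5 mM DTT, 0.00005% Triton X-100. Reaction started with 2 uM Z-FR-AMC; AMC fluorescence increase over 60 s gives rate.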
Cruzain inh Det: inhibitors of Trypanosoma cruzi cruzain with detergent; purified cruzain, Z-FR-AMC fluorescence, 0.01% Triton; Potency, µM, for the others: max response, negative = inhibition, actives largely listed as inhibitors; hit rate 0.43% among 200,000;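 note: plate controls were neutral wells for no effect and buffer without enzyme for full effect; nearly all actives have a fitted effect of over 40% in size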
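Steps: dispense cruzain (1.5 nM final) in acetate buffer pH 5.5 with DTT and 0.01% Triton X-100; pin-transfer compounds; incubate 15 min RT; add Z-FR-AMC (2 uM final); read fluorescence every 30 s, using the 60 s intensity change.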
* = called active by the depositor; ? = inconclusive. In the library only some 2.4% were active in any assay of this set; here they are far more common. Calls come from the whole dose curve; as a rule, active = well fitted curve in the direction sought with a large enough effect; inconclusive = small, poorly fitted or top-dose-only effect, or another doubt; inactive = no such curve, though single readings can be large; an effect the other way counts as inactive or inconclusive. Potency is the fitted concentration of half-maximal effect.

SMILES	Cruzain noTriton	Cruzain inh Det
COC(=O)Cn1c(=NC(=O)c2ccc(S(=O)(=O)N3CCc4ccccc4C3)cc2)sc2cc(OC)ccc21	6.3µM*	-4%
Cc1cc(/C=N/Nc2ccc([N+](=O)[O-])cn2)c(C)n1-c1ccccc1	4µM*	-2%
CCOC(=O)C1=C(CP(=O)(c2ccccc2)c2ccccc2)NC(=O)NC1c1ccc(OC)cc1 (configuration not stated)	-1%	-3%
CCCCCc1ccc(-c2ccc(/C=C/C(N)=O)cc2)nc1	13µM*	-1%
Fc1ccccc1Cc1cn2cc(-c3ccc(Cl)cc3)nc2s1	-6%	-2%
CCCC(=O)N1c2nc(C(C)C)nn2C2(CCCCC2)[C@@H]2CCCC[C@@H]21	-10%	1%
COc1ccc(-c2nc3scc(CCNS(=O)(=O)c4ccc(Oc5ccccc5)cc4)n3n2)cc1OC	-18%	1%
COC(=O)c1nc2n(n1)C(c1cccc(Cl)c1)C(C(=O)Nc1ccccc1OC)=C(C)N2 (configuration not stated)	-16%	4%
CCCCc1ccc(NC(=O)COc2ccc(C(=O)Nc3ccccc3C)cc2)cc1	32µM*	6%
O=C(O)CSc1ccc([N+](=O)[O-])cc1[N+](=O)[O-]	2%	-1%
CCOCCCNC(=O)C(c1ccc(C)cc1)N(Cc1ccc2c(c1)OCO2)C(=O)c1ccccc1O (configuration not stated)	?	-5%
CCOC(=O)c1[nH]c2c(c1Cc1ccccc1OC)C(=O)CC(c1ccccc1)C2 (configuration not stated)	12%	3%
CCS(=O)(=O)N1Cc2ccccc2CC1C(=O)Nc1ccc(C)cc1 (configuration not stated)	?	-3%
CCCCNC(=O)CCn1c(=O)c2ccccc2n(Cc2ccccc2C#N)c1=O	-1%	-3%
Cc1cc(Nc2ccccc2F)n2nc(-c3ccccc3)nc2n1	10%	-2%
COc1cc(NC(=O)c2cc(Cl)ccc2Cl)ccc1NC(=O)c1cc2ccccc2o1	16µM*	-5%
Cc1cccc(CSCc2ccc(C(=O)NCCc3ccccc3)o2)c1	7%	-1%
CCOc1ccccc1CNC(=O)c1cn(-c2ccc(OC)cc2)c(=O)c2ccccc12	-12%	-8%
CC(C(=O)Nc1ccccc1C(F)(F)F)n1nc(-c2ccccc2)c2c(c1=O)CCCC2 (configuration not stated)	?	-7%
CS(=O)(=O)c1ccc(Sc2nc3ccccc3s2)c([N+](=O)[O-])c1	-21%	-4%
O=c1cc(-c2ccccc2)c2ccc(O)c(CN3CCCCC3)c2o1	?	-15%
COC(=O)c1cc2sc(Cl)cc2n1CC(=O)Nc1cc(OC)cc(OC)c1	18%	-2%
Cc1c(C(=O)OCc2ccccc2)[nH]c2c1C(=O)CC(c1ccc(Cl)cc1)C2 (configuration not stated)	7.9µM*	0%
Cc1ccc(CSc2nc(-c3cccs3)ccc2C#N)cc1	25µM*	-3%
NC(=S)N=Nc1c(O)[nH]c2ccccc12	13µM*	?
SMILES	Cruzain noTriton	Cruzain inh Det
CCCOc1ccc(C(=O)Nc2nonc2-c2ccc(OCC)cc2)cc1	2%	2%
Cc1ccccc1C(=O)n1nc(-c2ccco2)nc1NCc1ccc(Cl)cc1	-3%	-1%
C/C=C/COC(=O)c1[nH]c2c(c1C)C(=O)CC(c1ccc(N(C)C)cc1)C2 (configuration not stated)	32µM*	-3%
Oc1ccc(N=C/C=C/c2cccc(Br)c2)cc1-c1nc2ccccc2s1	20µM*	-6%
CC(C)Oc1ccc(C(=O)Nc2c(C(=O)Nc3cccc(F)c3)oc3ccccc23)cc1	3%	0%
Cc1cccc(-n2c(O)c(C=Nc3ccc(O)cc3)c3ccccc3c2=O)n1	?	-11%
Cc1ccc(N=Cc2c(O)n(-c3ccc4c(c3)OCO4)c(=O)c3ccccc23)cc1	3.2µM*	-3%
Cc1noc(C)c1C(=O)N1CCC2(CCCN(C(c3ccccc3)c3ccccc3)C2)CC1	22%	-2%
O=[N+]([O-])c1ccc(O)c(N=Cc2sc3ccccc3c2O)c1	13µM*	-9%
CCCN(CCC)S(=O)(=O)c1ccc(C(=O)Nc2nc3c(s2)CCc2ccccc2-3)cc1	7.9µM*	1%
COc1ccc(C(=O)NCC(c2ccc(N(C)C)cc2)N2CCc3ccccc32)cc1 (configuration not stated)	13µM*	?
Cc1nnc(NC(=O)C2c3ccccc3Oc3ccccc32)s1	8%	-5%
COC(=O)c1c(-c2cccs2)csc1NC(=O)COc1ccccc1	-20%	-16%
CCSc1nnc(NC(=O)c2csc3c2CCC(C)C3)s1 (configuration not stated)	13µM*	-2%
COc1ccc(NC(=O)Cn2c(=O)n(-c3ccc(CC(=O)NCC4CCCO4)cc3)c(=O)c3ccccc32)c(OC)c1 (configuration not stated)	?	-2%
CCOC(=O)C1CCC(CN(Cc2ccc(Cl)cc2)S(=O)(=O)c2ccc(Br)cc2)CC1 (configuration not stated)	9%	1%
CCN(CC)S(=O)(=O)c1ccc2c(c1)c(=O)c(C(=O)N1CCN(c3ccc(F)cc3)CC1)cn2C	6%	-1%
CCc1ccc(Cn2c(CNS(=O)(=O)c3ccc4c(c3)CCCC4)nc3cccnc32)cc1	-1%	-7%
COC(=O)c1sccc1NC(=O)c1cc(-c2cccc(C)c2)nc2ccccc12	10µM*	0%
COc1ccc(CCN2C(=O)c3oc4cc(C)cc(C)c4c(=O)c3C2c2ccc(F)cc2)cc1OC (configuration not stated)	-9%	-1%
Cc1cc(NC(=O)c2ccc3nc(-c4ccccc4)c(-c4ccccc4)nc3c2)no1	-21%	-5%
COc1ccc(OC)c(NC(=O)c2nc(S(=O)(=O)Cc3ccc(F)cc3)ncc2Cl)c1	?	-7%
O=C(/C=C/NNC(=O)c1ccccc1)c1ccc(Br)cc1	?	-8%
C[C@@H](NC(=O)/C(C#N)=C/c1ccc(O)c(O)c1)c1ccccc1	7%	-5%
Cc1ccccc1-n1c(SCC(=O)N/N=C/c2c(C)nn(-c3ccccc3)c2C)nc2ccccc2c1=O	?	-3%
SMILES	Cruzain noTriton	Cruzain inh Det
CCn1c(CN2CCC(C)CC2)nc2cc(NC(=O)c3cccc([N+](=O)[O-])c3)ccc21	-12%	-10%
Cc1ccccc1OCC(=O)Nc1ccc(N2CCN(S(C)(=O)=O)CC2)cc1	?	8%
O=C(CSc1nnc(-c2c[nH]c3ccccc23)o1)N1CCCCC1	0%	-2%
COc1ccc(COc2cc(-c3cccc(OC)c3)nc3ccc(NC(=O)c4ccccc4)cc23)cc1	7.9µM*	2%
CCOC(=O)c1c(NC(=S)Nc2ccccc2)sc2c1CCCCC2	-15%	-5%
COc1ccc(Nc2nc(N)c3cc(OC)c(OC)cc3n2)cc1	1%	9%
C[N+](C)(C)CCC(=O)c1cccc2ccccc12	10µM*	14µM*
COc1ccc(C(=O)Nc2nc3c(s2)CCc2cc(OC)ccc2-3)cc1	-73%	-14%
CCOC(=O)c1cc(-c2ccccc2)sc1NC(=O)CN1C(=O)NC(CC)(c2ccccc2)C1=O (configuration not stated)	10µM*	-9%
O=C(Nc1nc(-c2ccc3c(c2)Cc2ccccc2-3)cs1)c1ccccc1	20µM*	0%
Cc1ccc(S(=O)(=O)CC(=O)Nc2nc3c(C)cccc3s2)cc1	25µM*	-5%
Cc1ccccc1CNC(=O)Cn1cc2c(n1)-c1c(oc(C(=O)N3CCCC3)c1C)CC2	12%	-6%
COc1cc2c(cc1NC(=S)NC(=O)/C=C/c1ccco1)oc1ccccc12	13µM*	-5%
CC(C)CNC(=O)C(=O)Nc1c2c(nn1-c1ccc(Cl)cc1)CSC2	?	1%
CCOc1cccc(C(=O)N(Cc2ccc(N(C)C)cc2)CC2CCCO2)c1 (configuration not stated)	6%	-1%
O=C(Cc1c[nH]c2ccccc12)Nc1nc2ccccc2[nH]1	25µM*	-26%
